From the supplement of paper PMC12636033
± gives the standard deviation of the averaged measurements. The full ranking holds about 33,000 sequences; the median of “E-score (rank enrichment, -0.5 to 0.5)” is about -0.0028, and the highest 2% start at about 0.23. For the sample, the highest values were picked, then their nearest neighbours and some sequences at random.

Test system: 2Sb-muMax20 (muMax20 with two 1,3-bis(methyl)benzene Cys staples, A13C/A17C and Q88C/A92C, C-terminal Lys)
Test: PBM 8-mer E-score (E-score (rank enrichment, -0.5 to 0.5)); higher = stronger preferential binding
Protocol: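 Protein binding microarray (universal PBM chip covering all 10-mers in fixed probe flanks) with chemically synthesized human Max(13-93) bHLH-LZ analogs (not full-length Max) bearing noncanonical residues (hArg, Tha, Aib, Nle at 65) and aromatic Cys staples. Read-out per 8-mer (and its reverse complement): E-score (rank-based enrichment, -0.5 to 0.5) and Z-score of median probe intensity.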

| Sequence | PBM 8-mer E-score |
| --- | --- |
| CGTCCCTC | -0.107 ± 0.023 |
| AGGAAGGC | -0.0526 ± 0.077 |
| AATAGGGC | -0.00932 ± 0.054 |
| AACACTAG | 0.193 ± 0.0046 |
| CATATATC | 0.13 ± 0.055 |
| ACGTGGGG | 0.261 ± 0.045 |
| CATGTCGA | -0.00545 ± 0.041 |
| CCTGACCC | -0.146 ± 0.077 |
| GGTCTCTA | -0.0733 ± 0.014 |
| ACATATGG | 0.15 ± 0.036 |
| AGTTCAAA | -0.0257 ± 0.13 |
| CTGACTTA | 0.107 ± 0.048 |
| CCGTATGA | -0.0951 ± 0.073 |
| CCAGATCG | -0.185 ± 0.061 |
| ACTCTGTC | -0.111 ± 0.023 |
| AGATGAAT | 0.17 ± 0.0036 |
| AAAAGCTC | -0.0474 ± 0.048 |
| CTGATATA | 0.0373 ± 0.023 |
| CACATGAA | 0.125 ± 0.0092 |
| ACCCCAGT | 0.336 ± 0.028 |
| AATTTGTA | 0.0698 ± 0.0044 |
| AAACCCCC | -0.275 ± 0.038 |
| GCCCCTAA | 0.245 ± 0.038 |
| AACAACAA | 0.194 ± 0.033 |
| GCGCATAC | 0.0299 ± 0.0056 |

| Sequence | PBM 8-mer E-score |
| --- | --- |
| CTATACCA | 0.214 ± 0.036 |
| ACATGTAA | 0.217 ± 0.026 |
| GTGTTTGA | 0.1 ± 0.029 |
| CAAGAAGA | 0.0996 ± 0.012 |
| ATTATATA | 0.185 ± 0.047 |
| AATAATGC | 0.213 ± 0.083 |
| AGGGGTGG | 0.287 ± 0.046 |
| CACGAATC | -0.015 ± 0.029 |
| ATCGTCCG | -0.149 ± 0.027 |
| GTGATCAA | -0.00195 ± 0.013 |
| AGCATAAG | 0.0893 ± 0.055 |
| ATTGTCGA | 0.0736 ± 0.034 |
| ACGTGGAG | 0.279 ± 0.0086 |
| GTACGTTA | 0.0622 ± 0.061 |
| AGAAATGC | 0.177 ± 0.015 |
| TGGGGTAA | 0.266 ± 0.033 |
| CTGACCAC | -0.0726 ± 0.025 |
| AGGATAAT | 0.148 ± 0.024 |
| TGAAGTAA | 0.1 ± 0.05 |
| ATATCCTC | 0.262 ± 0.054 |
| AATCCCCA | 0.258 ± 0.01 |
| AGGAGGGG | 0.297 ± 0.06 |
| GAAAGCTC | -0.175 ± 0.051 |
| TAGGGGCA | 0.267 ± 0.013 |
| ACCCGCCG | 0.0869 ± 0.081 |

| Sequence | PBM 8-mer E-score |
| --- | --- |
| CCCCTTGA | 0.27 ± 0.0079 |
| TTACCCAA | 0.26885 ± 6.4e-05 |
| TATTAGAA | 0.259 ± 0.036 |
| CCATATGC | 0.125 ± 0.064 |
| ATGAACTA | 0.27 ± 0.054 |
| ACTAATAG | 0.261 ± 0.027 |
| AGCGTCAA | -0.0167 ± 0.026 |
| ACCTGCGC | -0.114 ± 0.011 |
| AAATACCT | 0.11169 ± 4.2e-05 |
| ATTGTCTC | -0.0946 ± 0.028 |
| AACCATTG | -0.163 ± 0.044 |
| ATTACTAG | -0.0604 ± 0.047 |
| AGAAATGG | 0.251 ± 0.033 |
| AGCCCCAA | 0.2458 ± 0.001 |
| AAATTATA | 0.253 ± 0.069 |
| ACACAGAG | -0.0541 ± 0.0044 |
| ACTTTATA | 0.232 ± 0.077 |
| CCATGTAC | -0.0138 ± 0.036 |
| CGCCCACG | -0.0314 ± 0.056 |
| CACCCCTG | 0.0699 ± 0.055 |
| AAACCTAG | 0.000475 ± 0.031 |
| CCAACGTA | -0.0251 ± 0.052 |
| GACCCCTC | 0.0964 ± 0.036 |
| CTACTTTA | -0.0218 ± 0.0086 |
| ATAGGGGA | 0.18 ± 0.0034 |

| Sequence | PBM 8-mer E-score |
| --- | --- |
| ATAACACA | 0.236 ± 0.023 |
| CTAACAAA | 0.144 ± 0.04 |
| ATACATTG | 0.17 ± 0.021 |
| AATATATC | 0.19 ± 0.013 |
| ATACAAGC | 0.284 ± 0.043 |
| CCCTCCCC | 0.157 ± 0.25 |
| CACACCTG | -0.176 ± 0.087 |
| ACCGGGCA | -0.237 ± 0.053 |
| CGTACCCA | 0.0446 ± 0.097 |
| AATACGGA | 0.0895 ± 0.071 |
| CCACCCAA | 0.128 ± 0.049 |
| AACCACGA | 0.068 ± 0.082 |
| GAGTCAGA | -0.0579 ± 0.039 |
| CGCATGCC | 0.141 ± 0.064 |
| ACGGAGCA | 0.0531 ± 0.012 |
| GGGGGATA | 0.0584 ± 0.079 |
| AAGGTCCT | -0.112 ± 0.078 |
| AACCATAC | -0.0703 ± 0.11 |
| CCCGGCCG | -0.233 ± 0.084 |
| AAGCCGCC | -0.0339 ± 0.045 |
| CATGCGTA | 0.2542 ± 0.0016 |
| GACTGCCA | -0.0667 ± 0.023 |
| ATTCGTCG | -0.057 ± 0.028 |
| CCTAAAGC | 0.0284 ± 0.038 |
| CATATCCG | 0.0256 ± 0.071 |

| Sequence | PBM 8-mer E-score |
| --- | --- |
| CGAGTTAA | 0.0575 ± 0.082 |
| CCACGTCC | -0.141 ± 0.039 |
| ATCTAGTA | -0.0228 ± 0.022 |
| CGCCCCCA | -0.0972 ± 0.11 |
| CCTCCCCA | 0.346 ± 0.046 |
| GCTGGCGA | -0.207 ± 0.015 |
| CCACGTTA | 0.3181 ± 0.0019 |
| AGATGCGC | 0.0628 ± 0.014 |
| CCCATAAC | 0.128 ± 0.0013 |
| ACGCATAG | -0.0652 ± 0.023 |
| ATCACGCG | 0.239 ± 0.026 |
| CCGTATAC | 0.0522 ± 0.032 |
| GATTCGAC | -0.119 ± 0.031 |
| CCCAATTC | 0.247 ± 0.0082 |
| ATAAAAAT | 0.136 ± 0.028 |
| TACCCCTA | 0.316 ± 0.0051 |
| CTCCAATA | 0.0951 ± 0.05 |
| AGTAAGTC | 0.1006 ± 0.00054 |
| ACGATAGG | 0.245 ± 0.015 |
| CCCCCCAG | -0.319 ± 0.18 |
| ATATTCAC | 0.193 ± 0.047 |
| ACATGCAC | 0.0993 ± 0.062 |
| TCACCCAA | 0.154 ± 0.032 |
| CAACCTTG | -0.0156 ± 0.0055 |
| GACGTGAA | -0.272 ± 0.011 |

| Sequence | PBM 8-mer E-score |
| --- | --- |
| ACAAAATG | 0.238 ± 0.039 |
| AAAAGTAC | 0.239 ± 0.074 |
| TACCCCCA | -0.0172 ± 0.023 |
| ATGCTAGC | 0.17 ± 0.0032 |
| CTGGTGGA | -0.184 ± 0.0071 |
| CGTGCACG | 0.357 ± 0.019 |
| GCCCATAA | 0.0149 ± 0.062 |
| AGCCCCCA | -0.192 ± 0.049 |
| CACTTGAC | -0.0462 ± 0.076 |
| ATGGGGAA | 0.296 ± 0.074 |
| ACATATCG | 0.0421 ± 0.053 |
| CGGATAAA | 0.0371 ± 0.069 |
| ACTTAAGT | 0.246 ± 0.033 |
| CTCTTAAG | -0.0478 ± 0.022 |
| GAAACAAC | 0.0094 ± 0.1 |
| CTTACTAC | 0.202 ± 0.032 |
| AGCACAGA | 0.00824 ± 0.026 |
| CGAAAACC | -0.0224 ± 0.019 |
| AGTATCCG | -0.139 ± 0.029 |
| CCTCCCAA | 0.0447 ± 0.088 |
| ATAAGGAC | -0.0224 ± 0.047 |
| CCCGCGAG | 0.015 ± 0.026 |
| CATGTGCC | 0.161 ± 0.0077 |
| CGACATTC | -0.0236 ± 0.057 |
| CGTAGCAA | -0.0306 ± 0.0061 |

| Sequence | PBM 8-mer E-score |
| --- | --- |
| AATTTAAA | 0.0161 ± 0.022 |
| ATCAGAAT | -0.0334 ± 0.0022 |
| ACATACCC | -0.0475 ± 0.056 |
| AAAATGCC | 0.00067 ± 0.042 |
| CATGATAA | 0.262 ± 0.004 |
| ACATGTTC | 0.144 ± 0.088 |
| CGGCGTGA | -0.113 ± 0.017 |
| ATGGCCAC | -0.0293 ± 0.011 |
| CTTGGGAA | -0.0626 ± 0.05 |
| ATGATTAA | -0.061 ± 0.032 |
| GTAGACAC | 0.0487 ± 0.053 |
| CGATTCCC | 0.142 ± 0.0041 |
| AAGTCAGC | -0.0311 ± 0.05 |
| GAAAACAA | 0.244 ± 0.069 |
| CGTCCGTC | -0.11 ± 0.051 |
| GGGTGGGA | 0.314 ± 0.026 |
| GAATTCCA | 0.0438 ± 0.014 |
| AGAACAAA | 0.13 ± 0.046 |
| ATGGACCG | -0.222 ± 0.029 |
| AAAGCAAG | 0.167 ± 0.024 |
| CGTCTAGA | -0.162 ± 0.029 |
| ACGGTGAG | -0.0622 ± 0.023 |
